# Test results taken from ChEMBL document CHEMBL3988442, “University of Dundee, Small-Polar-MMV Screening Library” (2021).
# For some assays here: Results with a measured potency or affinity are listed apart.
# Key:
# Design in all cases: scale not given: direction of the effect not stated beside the values
# [1] = biological target: Protein translocase subunit SecA (Escherichia coli (strain K12)) (UniProt P10408); assay: Assay to Identify E. coli SecA ATPase Inhibitors; assay type: functional; conditions: 30 µM
# [2] = biological target: T1, Ubiquitin-activating enzyme e1, putative (Leishmania donovani (strain BPK282A1)) (UniProt E9BSI1); assay: Leishmania donovani Ubiquitin Activating Enzyme (LdE1); assay type: functional; conditions: 30 µM
# T1 sequence (whole entry): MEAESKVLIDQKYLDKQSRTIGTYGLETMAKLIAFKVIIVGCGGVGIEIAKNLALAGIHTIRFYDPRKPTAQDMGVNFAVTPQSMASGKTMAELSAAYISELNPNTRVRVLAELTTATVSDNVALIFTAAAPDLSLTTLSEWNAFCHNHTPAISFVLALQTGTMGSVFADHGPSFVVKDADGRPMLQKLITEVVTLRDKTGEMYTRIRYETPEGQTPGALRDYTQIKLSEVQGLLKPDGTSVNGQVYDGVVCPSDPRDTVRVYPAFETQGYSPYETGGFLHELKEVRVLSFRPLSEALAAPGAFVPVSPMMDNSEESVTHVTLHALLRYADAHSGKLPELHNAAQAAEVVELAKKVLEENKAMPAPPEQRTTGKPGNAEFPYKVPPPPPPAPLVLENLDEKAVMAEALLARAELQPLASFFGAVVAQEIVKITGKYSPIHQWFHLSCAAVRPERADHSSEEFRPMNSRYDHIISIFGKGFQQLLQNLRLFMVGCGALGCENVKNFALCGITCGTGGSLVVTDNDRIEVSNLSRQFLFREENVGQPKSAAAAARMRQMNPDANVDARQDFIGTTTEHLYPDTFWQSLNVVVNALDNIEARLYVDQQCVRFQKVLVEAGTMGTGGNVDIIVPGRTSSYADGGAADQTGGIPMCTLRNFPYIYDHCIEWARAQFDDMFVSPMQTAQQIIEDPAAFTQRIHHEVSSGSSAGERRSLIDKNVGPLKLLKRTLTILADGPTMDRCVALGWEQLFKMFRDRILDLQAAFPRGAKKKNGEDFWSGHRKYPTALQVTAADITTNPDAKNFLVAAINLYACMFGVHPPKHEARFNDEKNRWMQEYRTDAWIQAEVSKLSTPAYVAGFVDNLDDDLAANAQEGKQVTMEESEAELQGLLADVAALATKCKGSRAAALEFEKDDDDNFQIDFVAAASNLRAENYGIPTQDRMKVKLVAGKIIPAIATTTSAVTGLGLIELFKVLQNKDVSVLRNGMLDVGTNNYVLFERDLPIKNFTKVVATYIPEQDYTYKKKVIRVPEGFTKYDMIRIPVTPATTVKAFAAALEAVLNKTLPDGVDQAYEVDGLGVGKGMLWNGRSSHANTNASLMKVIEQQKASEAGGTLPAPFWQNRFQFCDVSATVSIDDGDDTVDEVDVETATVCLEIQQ
# [3] = biological target: AMP-activated protein kinase, AMPK (Homo sapiens) (UniProt P54646+O43741+P54619+Q9UGJ0+Q9Y478+Q13131+Q9UGI9); assay: AMP-dependent Kinase enzyme assay. An in vitro enzyme assay that detects ADP turnover that is directly proportional to AMPK activity. This uses naive AMPK that is activated during the assay with MK-8722; assay type: functional; conditions: 30 µM
# [4] = biological target: Sialic acid-binding Ig-like lectin 9 (Homo sapiens) (UniProt Q9Y336); assay: Hs-Siglec9 ALPHAscreen SOP 20170721; conditions: 10 µM
# [5] = tested on: Trypanosoma cruzi; assay: Trypanosoma cruzi phosphomannomutase and mannose-1-phosphate guanylyltransferase assay; assay type: functional; conditions: 10 µM
# [6] = biological target: T2, Arginase-2, mitochondrial (Homo sapiens) (UniProt P78540); assay: in vitro enzyme assay to detect the production of urea directly proportional to the activity of Arginase II; assay type: functional; conditions: 33.3 µM; also: in the data most compounds retested in dose-response had high values
# T2 sequence (whole entry): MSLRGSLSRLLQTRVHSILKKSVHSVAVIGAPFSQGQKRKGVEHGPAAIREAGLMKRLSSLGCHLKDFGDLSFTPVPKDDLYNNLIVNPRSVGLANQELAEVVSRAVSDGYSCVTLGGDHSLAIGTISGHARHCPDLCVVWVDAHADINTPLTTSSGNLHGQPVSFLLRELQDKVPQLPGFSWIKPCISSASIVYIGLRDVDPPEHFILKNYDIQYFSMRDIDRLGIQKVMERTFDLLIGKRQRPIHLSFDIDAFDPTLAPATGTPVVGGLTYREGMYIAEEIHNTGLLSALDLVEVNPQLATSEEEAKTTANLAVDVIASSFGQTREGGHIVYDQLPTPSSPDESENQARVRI
# [7] = biological target: T3, Proteasome subunit beta (Trypanosoma cruzi) (UniProt O96673); assay: Trypanosoma cruzi proteasome chymotrypsin-like activity (TcProtChymo) assay.; also: in the data most compounds retested in dose-response had high values; assay type: functional; conditions: 9.37 µM
# T3 sequence (whole entry): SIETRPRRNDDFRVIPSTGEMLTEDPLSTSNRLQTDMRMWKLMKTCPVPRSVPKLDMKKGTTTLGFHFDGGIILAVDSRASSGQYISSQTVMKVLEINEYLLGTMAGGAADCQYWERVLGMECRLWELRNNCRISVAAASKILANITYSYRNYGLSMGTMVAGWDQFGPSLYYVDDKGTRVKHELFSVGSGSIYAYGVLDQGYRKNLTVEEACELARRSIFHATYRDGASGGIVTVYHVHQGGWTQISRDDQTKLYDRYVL
# [8] = organism: Homo sapiens; assay: To identify inhibition of the IFN signalling (Jak-Stat) pathway via expression of an eGFP reporter gene under the control of an IFN-stimulated response element (ISRE) containing MxA promoter.; assay type: functional; conditions: 30 µM
# [9] = biological target: T4, Tyrosyl-tRNA synthetase, putative (Trypanosoma cruzi (strain CL Brener)) (UniProt Q4DSP6); assay: Trypanosoma cruzi tyrosyl tRNA synthetase (TcYRS) _High Tyrosine SOP; assay type: functional; conditions: 30 µM; also: in the data most compounds retested in dose-response had high values
# T4 sequence (whole entry): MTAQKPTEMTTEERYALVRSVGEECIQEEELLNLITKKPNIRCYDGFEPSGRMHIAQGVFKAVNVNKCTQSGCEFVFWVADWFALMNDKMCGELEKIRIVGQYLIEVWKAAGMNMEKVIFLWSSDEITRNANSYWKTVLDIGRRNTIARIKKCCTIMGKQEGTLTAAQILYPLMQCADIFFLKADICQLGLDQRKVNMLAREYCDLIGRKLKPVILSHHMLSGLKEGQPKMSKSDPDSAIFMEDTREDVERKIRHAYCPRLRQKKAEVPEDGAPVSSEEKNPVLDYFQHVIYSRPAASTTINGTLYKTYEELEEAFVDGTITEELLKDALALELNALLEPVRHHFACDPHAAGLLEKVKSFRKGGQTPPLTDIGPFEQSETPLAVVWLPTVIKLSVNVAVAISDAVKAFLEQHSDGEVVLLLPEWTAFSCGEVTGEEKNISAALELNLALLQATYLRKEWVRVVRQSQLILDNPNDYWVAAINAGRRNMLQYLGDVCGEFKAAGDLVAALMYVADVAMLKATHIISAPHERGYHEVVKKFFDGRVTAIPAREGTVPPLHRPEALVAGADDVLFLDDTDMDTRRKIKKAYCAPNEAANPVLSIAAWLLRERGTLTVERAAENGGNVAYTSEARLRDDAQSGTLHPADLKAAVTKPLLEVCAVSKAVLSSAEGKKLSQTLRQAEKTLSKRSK
# [10] = biological target: T4, Tyrosyl-tRNA synthetase, putative (Trypanosoma cruzi (strain CL Brener)); assay: Trypanosoma cruzi tyrosyl tRNA synthetase (TcYRS) SOP; assay type: functional; conditions: 30 µM
# [11] = biological target: Chromo domain-containing protein 1 (Saccharomyces cerevisiae (strain ATCC 204508 / S288c) (Baker's yeast)) (UniProt P32657); assay: ScCHD-1 Enzyme Inhibition Assay; assay type: functional; conditions: 30 µM; also: in the data most compounds retested in dose-response had high values
# Chain of Chromo domain-containing protein 1 (Saccharomyces cerevisiae (strain ATCC 204508 / S288c) (Baker's yeast)) (P32657 whole entry, the tested form may be a part): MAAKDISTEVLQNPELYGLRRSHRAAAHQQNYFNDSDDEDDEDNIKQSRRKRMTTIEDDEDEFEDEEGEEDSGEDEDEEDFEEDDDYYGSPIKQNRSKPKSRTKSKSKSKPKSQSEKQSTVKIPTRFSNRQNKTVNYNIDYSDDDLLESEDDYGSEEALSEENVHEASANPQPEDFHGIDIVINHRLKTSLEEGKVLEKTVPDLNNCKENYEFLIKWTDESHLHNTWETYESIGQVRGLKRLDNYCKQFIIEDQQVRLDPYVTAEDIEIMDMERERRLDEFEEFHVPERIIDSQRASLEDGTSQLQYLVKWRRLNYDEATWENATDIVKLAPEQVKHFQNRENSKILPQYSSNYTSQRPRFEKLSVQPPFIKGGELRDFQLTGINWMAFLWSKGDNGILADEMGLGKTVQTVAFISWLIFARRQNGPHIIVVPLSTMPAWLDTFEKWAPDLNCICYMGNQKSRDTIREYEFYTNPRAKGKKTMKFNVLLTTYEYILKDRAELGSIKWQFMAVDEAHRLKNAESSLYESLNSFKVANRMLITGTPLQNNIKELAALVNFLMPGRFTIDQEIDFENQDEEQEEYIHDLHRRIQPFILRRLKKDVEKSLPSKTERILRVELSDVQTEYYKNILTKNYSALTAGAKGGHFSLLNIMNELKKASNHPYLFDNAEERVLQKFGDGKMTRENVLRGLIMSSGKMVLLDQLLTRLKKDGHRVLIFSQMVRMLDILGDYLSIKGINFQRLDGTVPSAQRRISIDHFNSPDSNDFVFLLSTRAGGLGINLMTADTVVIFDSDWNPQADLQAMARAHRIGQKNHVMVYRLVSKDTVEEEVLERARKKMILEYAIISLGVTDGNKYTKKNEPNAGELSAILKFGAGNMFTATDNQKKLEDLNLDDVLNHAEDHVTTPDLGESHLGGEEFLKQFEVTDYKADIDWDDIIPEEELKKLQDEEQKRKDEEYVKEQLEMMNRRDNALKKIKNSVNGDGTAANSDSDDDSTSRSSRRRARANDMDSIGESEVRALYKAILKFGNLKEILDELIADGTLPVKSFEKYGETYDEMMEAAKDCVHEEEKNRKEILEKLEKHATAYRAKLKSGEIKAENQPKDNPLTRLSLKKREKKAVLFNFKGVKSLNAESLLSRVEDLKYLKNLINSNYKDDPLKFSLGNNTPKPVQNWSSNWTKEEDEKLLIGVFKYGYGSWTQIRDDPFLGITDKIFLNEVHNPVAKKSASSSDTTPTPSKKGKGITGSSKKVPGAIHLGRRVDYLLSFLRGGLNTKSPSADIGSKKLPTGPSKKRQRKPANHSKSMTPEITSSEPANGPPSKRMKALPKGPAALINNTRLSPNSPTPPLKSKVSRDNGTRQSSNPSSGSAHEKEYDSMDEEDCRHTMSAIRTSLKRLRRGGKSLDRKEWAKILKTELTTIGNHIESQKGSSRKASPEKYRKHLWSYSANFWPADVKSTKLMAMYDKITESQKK
# Chain of Protein translocase subunit SecA (Escherichia coli (strain K12)) (P10408 whole entry): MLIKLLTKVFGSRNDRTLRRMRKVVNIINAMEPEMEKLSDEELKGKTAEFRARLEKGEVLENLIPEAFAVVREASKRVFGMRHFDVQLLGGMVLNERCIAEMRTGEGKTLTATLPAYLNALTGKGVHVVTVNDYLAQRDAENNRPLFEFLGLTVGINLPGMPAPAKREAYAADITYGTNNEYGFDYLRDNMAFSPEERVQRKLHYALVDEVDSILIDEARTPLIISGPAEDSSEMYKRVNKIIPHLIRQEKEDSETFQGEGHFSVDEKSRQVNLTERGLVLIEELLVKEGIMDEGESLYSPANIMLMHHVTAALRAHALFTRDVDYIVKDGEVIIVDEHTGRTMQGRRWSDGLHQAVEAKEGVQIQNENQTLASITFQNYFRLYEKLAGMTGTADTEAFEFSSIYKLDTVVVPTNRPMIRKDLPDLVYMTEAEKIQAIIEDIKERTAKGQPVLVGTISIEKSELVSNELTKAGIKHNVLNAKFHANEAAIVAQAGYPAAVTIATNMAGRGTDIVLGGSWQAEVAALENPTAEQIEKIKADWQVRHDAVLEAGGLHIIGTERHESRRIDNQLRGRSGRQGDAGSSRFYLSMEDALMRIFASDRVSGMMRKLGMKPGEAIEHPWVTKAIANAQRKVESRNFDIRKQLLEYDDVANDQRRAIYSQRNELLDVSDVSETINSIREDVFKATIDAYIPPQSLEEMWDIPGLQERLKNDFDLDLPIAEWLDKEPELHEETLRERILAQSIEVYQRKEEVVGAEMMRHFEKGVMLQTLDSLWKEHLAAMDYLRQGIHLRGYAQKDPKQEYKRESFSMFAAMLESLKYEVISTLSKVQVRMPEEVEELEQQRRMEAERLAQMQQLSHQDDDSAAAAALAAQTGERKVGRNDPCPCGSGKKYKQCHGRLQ
# Chain of Sialic acid-binding Ig-like lectin 9 (Homo sapiens) (Q9Y336 whole entry): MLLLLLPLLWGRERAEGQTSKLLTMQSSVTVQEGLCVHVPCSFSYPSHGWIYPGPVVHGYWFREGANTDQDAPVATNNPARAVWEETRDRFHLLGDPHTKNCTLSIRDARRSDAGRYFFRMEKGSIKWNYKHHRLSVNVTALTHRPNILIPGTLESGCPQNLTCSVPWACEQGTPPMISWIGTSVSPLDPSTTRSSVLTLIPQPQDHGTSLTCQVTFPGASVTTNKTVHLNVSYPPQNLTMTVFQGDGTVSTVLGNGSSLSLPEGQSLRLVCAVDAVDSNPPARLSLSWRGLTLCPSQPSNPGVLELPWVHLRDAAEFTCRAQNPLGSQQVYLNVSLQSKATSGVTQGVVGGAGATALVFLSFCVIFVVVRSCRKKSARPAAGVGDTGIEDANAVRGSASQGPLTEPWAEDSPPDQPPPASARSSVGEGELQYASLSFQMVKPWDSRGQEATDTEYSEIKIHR
Compound,Percent Effect [1] [%],Percent Effect [2] [%],Percent Effect [3] [%],Percent Effect [4] [%],Percent Effect [5] [%],Percent Effect [6] [%],Percent Effect [7] [%],Percent Effect [8] [%],Percent Effect [9] [%],Percent Effect [10] [%],Percent Effect [11] [%]
COc1ccc(CNCc2ccnc(N3CCOCC3)c2)c(OC)c1,-4.43,8.11,-10.3,1.04,-3.49,3.21,7.75,28.2,3.45,6.17,-4.72
Clc1snnc1CN1CCCC(Cn2cncn2)C1 (stereo unspecified),-1.77,17.7,-3.42,-8.68,1.98,-1.52,18.6,6.4,10.3,29.1,-10.8
O=C(c1cnccn1)N1CCOC2(CCN(Cc3ccsc3)CC2)C1,-1.55,0,2.03,7.22,1.16,-52.1,0,-18.7,2.08,2.5,-4.34
Cc1oc(C)c(C(=O)NCc2ccccn2)c1C,-0.692,10.5,-8.31,2.54,-12.8,7.28,15.7,14,1.47,7.32,-5.27
CCc1ncc(C(=O)N2CCCCC2Cn2cccn2)s1 (stereo unspecified),-0.823,0,2.6,-4.33,-3.44,1.66,-4.13,7.71,2.97,-23.2,10.1
CN(CC(=O)NC1(C#N)CCCC1)C1CCCN(c2cccnn2)C1 (stereo unspecified),-3.01,7.89,-63.6,7.82,8.12,2.16,11.6,-30.1,6.4,18.5,-6.35
Cc1nc(C2CCCN2C(=O)c2cc3c(s2)CCCC3)no1 (stereo unspecified),-3.05,0,2.69,3.43,3.95,4.98,3.51,5.26,-0.49,0,5.53
Cc1nc(C)n(CC2CCCN2CC(=O)Nc2cc(C(C)C)no2)n1 (stereo unspecified),-3.86,18.4,-3.35,10.4,1.03,-0.36,8.21,22.5,4.43,16.1,-3.86
Cc1nn(C)c(N(C)C)c1CNCc1cccc(OCCN(C)C)c1,-0.484,15.8,-1.72,5.4,-8.08,-4.98,14.4,23.3,-1.47,7.32,-6.3
NS(=O)(=O)N1CCc2ccc(NC(=O)Cc3ccc(F)cc3)cc21,-2.62,2.74,-2.62,3.78,4.31,-39.1,6.92,20.9,-3.23,2.5,-1.74
O=C(CCc1nccs1)N1CCCC(N2CCNC2=O)C1 (stereo unspecified),-3.25,11,5.41,-1.3,-2.35,5,8.16,4.48,4.3,10,-4.2
COc1ccc(C)cc1S(=O)(=O)NCC(c1cccn1C)N(C)C (stereo unspecified),-6.79,8.22,-12.1,2.18,-5.49,1.36,12.2,6.68,5.38,10,104
Cc1ccc(CN(Cc2c[nH]cn2)C2CC(C)(C)NC(C)(C)C2)o1,-2.16,4.05,13.8,0.615,-9.49,-1.62,10.4,12.1,4.3,3.9,-10.2
O=C(COCc1nc(-c2ccncc2)no1)NC1CCCCC1,-6.1,7.79,1.21,9.68,2.46,0,7.65,5.36,7.53,13.6,-2.34
COc1ccc2c(c1)CN(Cc1nc3c(cnn3C)c(=O)[nH]1)CC2,-1.51,15.2,-8.08,0.541,0.85,2.66,7.45,8.47,4.43,21.5,-7.47
Cc1nc(C2CCCN2CCCNS(C)(=O)=O)no1 (stereo unspecified),-3.7,15.8,-4.74,1.41,7.14,4.98,20.4,-7.41,4.41,19.5,-5.18
